# LANA-H2A inh: blockers of LANA interaction with H2A/H2B – biochemical, FP readout, HTS, primary screen. cell-free LANA-H2A/H2B peptide, fluorescence polarization. inhibition, % (no concentration beside the values). hit rate 0.6% among 320,000. AID 2629, 2010; in the data active means inhibition mostly above about 10%, no sharp cut-off; inactive means mostly below about 6.7%
# IDE act: human IDE activators in live cells, primary screen, fluorescence polarization, HEK cells, FAbeta-B substrate | Insulin-degrading enzyme (Homo sapiens), P14735 | hit rate 0.073% among 340,000 | activation, % at 5.96 µM | AID 493087, 2011 | FAbeta-B cleavage; 0% vehicle, 100% cell-free pure enzyme wells;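 active means activation above the mean of all tested compounds plus 3 SD, set per screening campaign, cut at about 17% in these data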
# Target sequence (P14735 whole entry, looked up): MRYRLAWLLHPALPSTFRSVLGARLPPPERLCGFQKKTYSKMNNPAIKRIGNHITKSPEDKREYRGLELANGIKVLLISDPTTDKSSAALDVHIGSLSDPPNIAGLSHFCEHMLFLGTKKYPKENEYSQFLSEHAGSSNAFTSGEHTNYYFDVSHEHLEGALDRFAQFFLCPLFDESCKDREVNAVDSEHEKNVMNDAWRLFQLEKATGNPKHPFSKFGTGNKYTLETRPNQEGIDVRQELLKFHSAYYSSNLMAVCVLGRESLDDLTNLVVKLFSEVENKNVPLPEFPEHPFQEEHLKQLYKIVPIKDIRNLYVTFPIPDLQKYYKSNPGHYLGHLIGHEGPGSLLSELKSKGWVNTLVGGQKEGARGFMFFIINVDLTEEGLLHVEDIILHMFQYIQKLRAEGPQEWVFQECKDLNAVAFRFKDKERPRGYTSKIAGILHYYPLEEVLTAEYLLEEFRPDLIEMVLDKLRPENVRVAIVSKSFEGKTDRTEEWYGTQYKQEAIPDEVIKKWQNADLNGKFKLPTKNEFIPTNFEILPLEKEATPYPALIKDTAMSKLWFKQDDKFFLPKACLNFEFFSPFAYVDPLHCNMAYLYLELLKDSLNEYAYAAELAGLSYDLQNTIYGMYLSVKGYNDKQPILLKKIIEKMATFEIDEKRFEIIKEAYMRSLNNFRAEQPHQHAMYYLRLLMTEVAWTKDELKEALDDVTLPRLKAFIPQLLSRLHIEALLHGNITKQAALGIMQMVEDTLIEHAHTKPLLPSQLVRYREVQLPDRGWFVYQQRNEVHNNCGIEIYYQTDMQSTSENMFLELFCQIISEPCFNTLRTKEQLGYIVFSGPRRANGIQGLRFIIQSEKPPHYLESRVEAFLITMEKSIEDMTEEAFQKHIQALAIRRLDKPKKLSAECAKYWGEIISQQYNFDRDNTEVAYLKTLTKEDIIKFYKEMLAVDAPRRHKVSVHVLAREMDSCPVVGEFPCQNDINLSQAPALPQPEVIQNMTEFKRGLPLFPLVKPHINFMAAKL
# IDE inh: human IDE inhibitors in live cells, primary screen, fluorescence polarization, HEK cells, FAbetaB substrate. AID 434962, 2010. Insulin-degrading enzyme (Homo sapiens), P14735. FAbetaB cleavage. hit rate 0.41% among 320,000. inhibition, % at 5.59 µM;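 active means percent inhibition above the average of all tested compounds plus 3 SD, set per screening campaign, cut at about 16% in these data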;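 further: IDE supplied by intact live HEK cells; FP after avidin binding of uncleaved biotin substrate so inhibition keeps polarization high; 0% = DMSO wells and 100% = 60 µM reference IDE inhibitor Ii1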
# SUMO Mot1 rescue: yeast Mot1-301 growth rescue at high temperature, primary screen, SUMOylation pathway inhibitor project, S. cerevisiae, ATP luminescence, 38.5C. S. cerevisiae Mot1-301 growth rescue; percent above DMSO median, 100 means doubled. growth rescue, % at 18.8 µM. hit rate 1% among 320,000. AID 2716, 2010;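 active means every valid replicate shows activation above 250% relative to neutral control wells; inactive means the rest, any valid replicate at or below 250%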;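 further: OY570 slx delta 5 strain wells were the positive control but not used for scaling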
# HDAC3 inhib: HDAC3 deacetylase inhibitors, primary screen, biochemical, fluorescence, cell-free homogeneous. Histone deacetylase 3 (Homo sapiens), O15379. hit rate 0.15% among 320,000. recombinant HDAC3, fluorogenic peptide/trypsin coupled. AID 2718, 2010. inhibition, % at 8.3 µM; in the data active means inhibition above about 26%, passing the limit was not always enough
# Numbers without * were called inactive; . = no result given; + = active, no number. Shown are actives, neighbours in structure and some others; about 2.1% of the full set was active somewhere.
SMILES,LANA-H2A inh,IDE act,IDE inh,SUMO Mot1 rescue,HDAC3 inhib
CC(C)C[C@H](NC(=O)c1nc[nH]c1C(=O)NCc1ccc(CNC(=O)OC(C)(C)C)cc1)C(=O)OC(C)(C)C,-1.0,3.1,-0.1,-4.0,35.3*
CCCCCCCCC(=O)NNC(=O)c1c(O)c2ccccc2n(CCC)c1=O,-1.4,-5.1,-2.0,311.6*,0.7
CCCCCCCCCCCCCCCC[n+]1ccc(/C=N/O)cc1,12.8*,5.7,5.4,-49.0,9.1
O=C(Nc1cccc(-c2cccc(F)c2)c1)C1CCN(CC2CCOC2)CC1 (stereo not given),1.1,1.8,0.0,270.3*,-3.4
CC(C)(C)c1ccc(Cn2c(=N)n(CC(O)c3ccco3)c3ccccc32)cc1 (stereo not given),18.0*,4.4,1.0,-21.1,13.5
CC(=O)Nc1sc2c(c1C(c1ccc(Cl)cc1)N1CCOCC1)CCCC2 (stereo not given),-4.1,5.3,2.2,195.4,1.2
CC(NS(=O)(=O)c1ccc(Cl)cc1)C(=O)OCC(=O)c1ccc[nH]1 (stereo not given),3.3,-1.1,-3.2,-5.5,-3.8
Cc1cccc2nc(CSc3ccccc3N)cn12,-0.6,2.3,6.9,0.5,2.4
COc1ccc(/C=C(\C#N)C(=O)Nc2cc(C)c(Cl)cc2OC)cc1O,-2.2,20.2*,-3.9,-13.0,-0.2
CC12C=CC(=O)C=C1CCC1C2C(O)CC2(C)C1CCC2(O)C(=O)CO (stereo not given),.,4.0,.,.,.
COCCCNCCCCOc1ccc(Br)cc1Cl,-3.4,2.3,3.2,280.0*,3.8
O=c1ccc2c(-c3ccccc3)c3ccc(O)cc3oc-2c1,61.2*,51.5*,-26.1,-9.4,0.3
CC1(C)CCc2cc(-c3ccnc(=S)[nH]3)ccc2O1,3.8,-24.6,25.8*,25.5,-10.4
O=C(NC1CCCC1)C(c1ccncc1)N(CC1CCCO1)C(=O)Cn1nnc(-c2cccs2)n1 (stereo not given),-3.6,2.6,-2.0,3.6,-1.2
Cc1ccc(S(=O)(=O)c2c(C)nn(C(C)(C)C)c2OC(=O)c2ccco2)cc1,15.5*,4.0,-1.4,-13.6,2.2
CCc1ccccc1NC(=O)COC(=O)C1C2CC3OC(=O)C1C3C2 (stereo not given),-4.8,-0.1,0.2,-7.1,-2.2
Cc1[nH]c2ccccc2c1/C=C/c1cc[n+](C)cc1,.,-23.3,.,.,.
COc1ccc(NC(=O)CSc2ccccn2)cc1OC,-2.9,5.1,-1.0,.,7.3
CCn1cc(C(=O)N[C@H](C)c2ccccc2)c(=O)c2cc(F)c(N3CCN(C)CC3)cc21,1.6,0.3,1.5,815.4*,-43.7
Cc1ccnc(NS(=O)(=O)c2ccc(NS(=O)(=O)c3ccc([N+](=O)[O-])cc3)cc2)n1,1.0,2.1,-2.4,221.3,-1.9
COc1ccc(-c2c(C)c3ccc(O)cc3oc2=O)cc1OC,-2.8,5.5,1.4,45.1,-106.3
CC(C)(C)C1CCC2(CC1)NC(=S)N(c1ccccc1)N2 (stereo not given),-0.6,8.7,3.3,302.0*,10.6
CC1CCCCN1C(=S)NC(=O)c1cc(Br)ccc1Cl (stereo not given),2.3,3.4,-1.6,13.0,-0.9
Cc1cnc(NC(=O)c2ccc(-c3ccc([N+](=O)[O-])cc3)o2)s1,8.0,1.4,-0.9,-3.8,-3.7
C/C(=N/NC(=O)CCc1c(C)n[nH]c1C)c1cccc([N+](=O)[O-])c1,-1.5,3.5,2.5,-20.0,-1.2
SMILES,LANA-H2A inh,IDE act,IDE inh,SUMO Mot1 rescue,HDAC3 inhib
Cc1ccc(S(=O)(=O)c2c(C)nn(C(C)(C)C)c2OC(=O)c2ccc(Br)o2)cc1,6.6,1.6,-2.3,214.3,8.3
CCOC(=O)C1(Cc2ccccc2C)CCCN(C(=O)CCc2cccnc2)C1 (stereo not given),-4.3,5.7,-3.6,781.7*,6.8
Cc1ccccc1NC(=O)Cn1nc(C)c2ccccc2c1=O,-2.9,0.1,-0.5,11.4,-3.4
COC(=O)C1CCN(C(=O)c2ccc(Cl)c(S(=O)(=O)NCc3cccnc3)c2)CC1,43.3*,5.2,0.8,-1.5,-0.4
O=C(C[C@@H]1C/C=C\C[C@@H](NC(=O)OCC2c3ccccc3-c3ccccc32)C(=O)OCCNC1=O)N[C@@H](CO)Cc1ccccc1,+,1.4,-0.6,-0.9,-7.4
COc1ccc(C2NC(=O)NC(C)=C2C(=O)OCC2CCCCC2)cc1OC (stereo not given),-2.6,-11.7,5.9,65.5,3.6

# High-throughput results from PubChem.
